# PubChem BioAssay (NCI)
# This is part of a sample that, as a whole, favours compounds with a hit. Of some 79,000 tested, about 15% had one in any assay. A number with no mark means an inactive call. The source made the active and inactive calls. Cut-off read from the data, not from the text of the source: active = growth inhibition above about 70%; inactive = the rest.
# Columns and labels:
# [1] = NCI Yeast Anticancer Drug Screen. Data for the rad52 strain (AID 147);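 note: 0% = growth of vehicle-treated control cultures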; conditions: S. cerevisiae rad52 mutant growth inhibition, stronger effect = higher value
# Outline: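 Measured: yeast growth inhibition. System: strain with a defined DNA damage repair alteration. Reference: vehicle-treated control cultures.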
# [2] = NCI Yeast Anticancer Drug Screen. Data for the wt1 strain (AID 149);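 note: 0% = growth of vehicle-treated wt1 cultures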; conditions: S. cerevisiae wt1 strain (SPY 50644) growth inhibition, stronger effect = higher value
# Outline: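 Growth inhibition read against vehicle controls after compound exposure of the wt1 yeast strain.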
# [3] = NCI Yeast Anticancer Drug Screen. Data for the rad50EPP+ strain (AID 151);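 note: 0% = growth of vehicle-treated control cultures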; conditions: S. cerevisiae rad50 mutant strain, stronger effect = higher value
# Outline: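 One strain with a rad50 alteration (rad50EPP+) was compound-treated, its growth then compared to that of vehicle controls.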
# [4] = NCI Yeast Anticancer Drug Screen. Data for the rad50 strain (AID 155);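 note: 0% = growth of vehicle-only cultures of the same strain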; conditions: S. cerevisiae rad50 strain growth inhibition, stronger effect = higher value
# Outline: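 Readout: growth inhibition relative to vehicle-treated cultures. Compound exposure was carried out in a genetically defined yeast strain deficient in DNA damage repair.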
# [5] = NCI Yeast Anticancer Drug Screen. Data for the mec2-1 strain (AID 157); conditions: S. cerevisiae mec2-1 strain, stronger effect = higher value
# Outline: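 Test agents were screened against the mec2-1 yeast strain, with defined DNA repair or cell cycle alteration. Growth was scored as inhibition against vehicle-only controls.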
# [6] = NCI Yeast Anticancer Drug Screen. Data for the rad14 strain (AID 159);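 note: 0% = growth of vehicle-treated control cultures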; conditions: S. cerevisiae rad14 strain growth inhibition, stronger effect = higher value
# Outline: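 Growth inhibition vs vehicle controls; genetically altered yeast strain (DNA damage repair defect) treated with test compounds.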
# [7] = NCI Yeast Anticancer Drug Screen. Data for the sgs1 mgt1 strain (AID 161);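 note: 0% = growth of cultures given vehicle only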; conditions: S. cerevisiae sgs1 mgt1 strain, stronger effect = higher value
# Outline: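 Inhibition of yeast growth, normalised to vehicle-treated controls, is reported for a strain bearing genetic alterations in DNA damage repair.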
# [8] = NCI Yeast Anticancer Drug Screen. Data for the CLN2oe strain (AID 163);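 note: 0% = growth of vehicle-only control cultures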; conditions: S. cerevisiae CLN2oe strain, stronger effect = higher value
# Outline: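 Here, growth inhibition in a cell-cycle-altered yeast strain after compound exposure was quantified against vehicle control growth.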
# [9] = NCI Yeast Anticancer Drug Screen. Data for the cln2 rad14 strain (AID 165);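 note: 0% = growth equal to vehicle treated cultures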; conditions: S. cerevisiae cln2 rad14 strain, stronger effect = higher value
# Outline: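 Growth of compound-exposed yeast (cln2 rad14 genotype) measured and expressed as inhibition relative to vehicle.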
# [10] = NCI Yeast Anticancer Drug Screen. Data for the bub3 strain (AID 167); conditions: S. cerevisiae bub3 mutant strain, stronger effect = higher value
# Outline: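 Readout: yeast growth inhibition, expressed relative to vehicle-only wells. The test organism is a mutant strain from a panel with lesions in DNA repair or checkpoint genes.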
# [11] = NCI Yeast Anticancer Drug Screen. Data for the wt2 strain (AID 169);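 note: 0% = growth of vehicle-treated yeast cultures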; conditions: S. cerevisiae wt2 strain growth inhibition, stronger effect = higher value
# Outline: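 Genetically defined yeast strains from a DNA-repair/cell-cycle panel were used. Compound-exposed yeast growth was measured, and the inhibition was calculated relative to vehicle treatment.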
# [12] = NCI Yeast Anticancer Drug Screen. Data for the mlh1 strain (AID 171);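 note: 0% = growth of vehicle-treated control cultures of the same strain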; conditions: S. cerevisiae mlh1 strain growth inhibition, stronger effect = higher value
# Outline: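 Here the genetically defined yeast mutant is grown with each compound, and the extent to which its growth falls below that of vehicle-exposed cells is reported.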
# [13] = NCI Yeast Anticancer Drug Screen. Data for the sgs1 strain (AID 173);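 note: 0% = growth of vehicle-only control cultures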; conditions: S. cerevisiae sgs1 mutant, stronger effect = higher value
# Outline: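 Relative growth inhibition, referenced to vehicle, was determined in a yeast strain with a defined alteration affecting DNA damage repair or cell cycle control after compound exposure.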
# [14] = NCI Yeast Anticancer Drug Screen. Data for the mlh1 rad18 strain (AID 175); conditions: S. cerevisiae mlh1 rad18 strain growth inhibition, stronger effect = higher value
# Outline: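 In this whole-cell yeast screen, a strain with altered DNA damage repair is challenged with compound, and its growth is measured against matched vehicle-treated controls.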
# [15] = NCI Yeast Anticancer Drug Screen. Data for the mgt1 strain (AID 153); conditions: S. cerevisiae mgt1 mutant growth inhibition, stronger effect = higher value
# Outline: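 After exposure of the mgt1 yeast mutant to compound, growth was measured and reported as inhibition compared with vehicle controls.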
# [16] = NCI Yeast Anticancer Drug Screen. Data for the rad18 strain (AID 177); conditions: S. cerevisiae rad18 mutant growth inhibition, stronger effect = higher value
# Outline: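 Screen uses a yeast strain with a defined lesion in DNA damage repair; compound effect is read as loss of growth compared to untreated vehicle cultures.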
# [17] = at 5.0 µM (retest, dose inferred, filed as 0.5)
# [18] = at 50.0 µM (retest, dose inferred, filed as 5.0)
compound,measurement,setting,value
O=c1[nH]cc(F)c(=O)[nH]1,growth inhibition,[1]; at 1.2 µM,2%
same,growth inhibition,[1]; at 3.7 µM,14%
same,growth inhibition,[1]; at 11.0 µM,39%
same,growth inhibition,[1]; at 33.0 µM,71% (active)
same,growth inhibition,[1]; at 100.0 µM,88% (active)
same,growth inhibition,[2]; at 1.2 µM,-1%
same,growth inhibition,[2]; at 3.7 µM,-1%
same,growth inhibition,[2]; at 11.0 µM,9%
same,growth inhibition,[2]; at 33.0 µM,34%
same,growth inhibition,[2]; at 100.0 µM,64%
same,growth inhibition,[3]; at 1.2 µM,4%
same,growth inhibition,[3]; at 3.7 µM,31%
same,growth inhibition,[3]; at 11.0 µM,73% (active)
same,growth inhibition,[3]; at 33.0 µM,92% (active)
same,growth inhibition,[3]; at 100.0 µM,96% (active)
same,growth inhibition,[4]; at 1.2 µM,2%
same,growth inhibition,[4]; at 3.7 µM,17%
same,growth inhibition,[4]; [17],26%
same,growth inhibition,[4]; at 11.0 µM,43%
same,growth inhibition,[4]; at 33.0 µM,77% (active)
same,growth inhibition,[4]; [18],89% (active)
same,growth inhibition,[4]; at 50.0 µM,93.2% (active)
same,growth inhibition,[4]; at 100.0 µM,91% (active)
same,growth inhibition,[5]; at 1.2 µM,11%
same,growth inhibition,[5]; at 3.7 µM,12%
same,growth inhibition,[5]; [17],26%
same,growth inhibition,[5]; at 11.0 µM,14%
same,growth inhibition,[5]; at 33.0 µM,14%
same,growth inhibition,[5]; [18],96% (active)
same,growth inhibition,[5]; at 50.0 µM,53.7%
same,growth inhibition,[5]; at 100.0 µM,9%
same,growth inhibition,[6]; at 1.2 µM,1%
same,growth inhibition,[6]; at 3.7 µM,10%
same,growth inhibition,[6]; at 11.0 µM,17%
same,growth inhibition,[6]; at 33.0 µM,54%
same,growth inhibition,[6]; at 100.0 µM,77% (active)
same,growth inhibition,[7]; [17],53%
same,growth inhibition,[7]; [18],95% (active)
same,growth inhibition,[7]; at 50.0 µM,49.6%
same,growth inhibition,[8]; at 1.2 µM,21%
same,growth inhibition,[8]; at 3.7 µM,23%
same,growth inhibition,[8]; at 11.0 µM,21%
same,growth inhibition,[8]; at 33.0 µM,19%
same,growth inhibition,[8]; at 100.0 µM,18%
same,growth inhibition,[9]; [17],17%
same,growth inhibition,[9]; [18],73% (active)
same,growth inhibition,[9]; at 50.0 µM,66.7%
same,growth inhibition,[10]; at 1.2 µM,6%
same,growth inhibition,[10]; at 3.7 µM,7%
same,growth inhibition,[10]; [17],2%
same,growth inhibition,[10]; at 11.0 µM,5%
same,growth inhibition,[10]; at 33.0 µM,19%
same,growth inhibition,[10]; [18],81% (active)
same,growth inhibition,[10]; at 50.0 µM,44.6%
same,growth inhibition,[10]; at 100.0 µM,3%
same,growth inhibition,[11]; at 1.2 µM,1%
same,growth inhibition,[11]; at 3.7 µM,17%
same,growth inhibition,[11]; at 11.0 µM,58%
same,growth inhibition,[11]; at 33.0 µM,86% (active)
same,growth inhibition,[11]; at 100.0 µM,95% (active)
same,growth inhibition,[12]; at 1.2 µM,4%
same,growth inhibition,[12]; at 3.7 µM,8%
same,growth inhibition,[12]; at 11.0 µM,23%
same,growth inhibition,[12]; at 33.0 µM,72% (active)
same,growth inhibition,[12]; at 100.0 µM,93% (active)
same,growth inhibition,[13]; at 1.2 µM,10%
same,growth inhibition,[13]; at 3.7 µM,44%
same,growth inhibition,[13]; at 11.0 µM,79% (active)
same,growth inhibition,[13]; at 33.0 µM,92% (active)
same,growth inhibition,[13]; at 100.0 µM,96% (active)
same,growth inhibition,[14]; [17],16%
same,growth inhibition,[14]; [18],86% (active)
same,growth inhibition,[14]; at 50.0 µM,89.2% (active)
CC1C=CN(N(C)C)C2=C1C(=O)c1cnccc1C2=O (stereo unspecified),growth inhibition,[2]; at 1.2 µM,-1%
same,growth inhibition,[2]; at 3.7 µM,7%
same,growth inhibition,[2]; at 11.0 µM,47%
same,growth inhibition,[2]; at 33.0 µM,83% (active)
same,growth inhibition,[2]; at 100.0 µM,96% (active)
same,growth inhibition,[3]; at 1.2 µM,-4%
same,growth inhibition,[3]; at 3.7 µM,53%
same,growth inhibition,[3]; at 11.0 µM,82% (active)
same,growth inhibition,[3]; at 33.0 µM,91% (active)
same,growth inhibition,[3]; at 100.0 µM,93% (active)
same,growth inhibition,[15]; at 1.2 µM,-31%
same,growth inhibition,[15]; at 3.7 µM,9%
same,growth inhibition,[15]; at 11.0 µM,51%
same,growth inhibition,[15]; at 33.0 µM,87% (active)
same,growth inhibition,[15]; at 100.0 µM,96% (active)
same,growth inhibition,[4]; at 1.2 µM,31%
same,growth inhibition,[4]; at 3.7 µM,68%
same,growth inhibition,[4]; [17],81% (active)
same,growth inhibition,[4]; at 11.0 µM,86% (active)
same,growth inhibition,[4]; at 33.0 µM,93% (active)
same,growth inhibition,[4]; [18],93% (active)
same,growth inhibition,[4]; at 50.0 µM,85% (active)
same,growth inhibition,[4]; at 100.0 µM,96% (active)
same,growth inhibition,[5]; at 1.2 µM,-36%
same,growth inhibition,[5]; at 3.7 µM,-23%
same,growth inhibition,[5]; [17],30%
same,growth inhibition,[5]; at 11.0 µM,49%
same,growth inhibition,[5]; at 33.0 µM,86% (active)
same,growth inhibition,[5]; [18],95% (active)
same,growth inhibition,[5]; at 50.0 µM,92.2% (active)
same,growth inhibition,[5]; at 100.0 µM,96% (active)
same,growth inhibition,[6]; at 1.2 µM,-70%
same,growth inhibition,[6]; at 3.7 µM,-31%
same,growth inhibition,[6]; at 11.0 µM,46%
same,growth inhibition,[6]; at 33.0 µM,89% (active)
same,growth inhibition,[6]; at 100.0 µM,95% (active)
same,growth inhibition,[7]; [17],48%
same,growth inhibition,[7]; [18],86% (active)
same,growth inhibition,[7]; at 50.0 µM,89.7% (active)
same,growth inhibition,[8]; at 1.2 µM,-11%
same,growth inhibition,[8]; at 3.7 µM,10%
same,growth inhibition,[8]; at 11.0 µM,49%
same,growth inhibition,[8]; at 33.0 µM,90% (active)
same,growth inhibition,[8]; at 100.0 µM,93% (active)
same,growth inhibition,[9]; [17],25%
same,growth inhibition,[9]; [18],-18%
same,growth inhibition,[9]; at 50.0 µM,87.8% (active)
same,growth inhibition,[10]; at 1.2 µM,-38%
same,growth inhibition,[10]; at 3.7 µM,-8%
same,growth inhibition,[10]; [17],12%
same,growth inhibition,[10]; at 11.0 µM,46%
same,growth inhibition,[10]; at 33.0 µM,89% (active)
same,growth inhibition,[10]; [18],6%
same,growth inhibition,[10]; at 50.0 µM,85.2% (active)
same,growth inhibition,[10]; at 100.0 µM,97% (active)
same,growth inhibition,[11]; at 1.2 µM,5%
same,growth inhibition,[11]; at 3.7 µM,6%
same,growth inhibition,[11]; at 11.0 µM,43%
same,growth inhibition,[11]; at 33.0 µM,90% (active)
same,growth inhibition,[11]; at 100.0 µM,96% (active)
same,growth inhibition,[12]; at 1.2 µM,-48%
same,growth inhibition,[12]; at 3.7 µM,-23%
same,growth inhibition,[12]; at 11.0 µM,40%
same,growth inhibition,[12]; at 33.0 µM,89% (active)
same,growth inhibition,[12]; at 100.0 µM,97% (active)
same,growth inhibition,[13]; at 1.2 µM,41%
same,growth inhibition,[13]; at 3.7 µM,46%
same,growth inhibition,[13]; at 11.0 µM,65%
same,growth inhibition,[13]; at 33.0 µM,93% (active)
same,growth inhibition,[13]; at 100.0 µM,96% (active)
same,growth inhibition,[14]; [17],83% (active)
same,growth inhibition,[14]; [18],95% (active)
same,growth inhibition,[14]; at 50.0 µM,89.8% (active)
same,growth inhibition,[16]; at 1.2 µM,66%
same,growth inhibition,[16]; at 3.7 µM,87% (active)
same,growth inhibition,[16]; at 11.0 µM,90% (active)
same,growth inhibition,[16]; at 33.0 µM,96% (active)
same,growth inhibition,[16]; at 100.0 µM,96% (active)
